In PubChem BioAssay (Tox21):
Records with an inconclusive call do not appear. Calls of active or inactive are those of the source. The call rests on the fitted dose curve.

Experiment: qHTS assay to identify small molecule agonists of the AP-1 signaling pathway - cell viability counter screen (AID 1159525); further: nearly all actives have a fitted effect of over 55% in size
Details: ME-180 (cervical carcinoma) AP-1-bla cells viability, ATP luminescence, 5 h; series mostly up to 76.8 µM
Summary of the method: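 AP-1-bla ME-180 cells in Opti-MEM with 0.5% dialyzed FBS, compound exposure 5 h at 37 C in 15-point titration. Viability read in the same wells as ATP content by CellTiter-Glo luminescence, normalised to tetra-n-octylammonium bromide and DMSO controls.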

| SMILES | outcome | viability change, negative = cytotoxic |
| --- | --- | --- |
| C#CC(C)N(C)C(=O)Nc1ccc(Cl)cc1 (centres undefined) | inactive | – |
| CC(C)(C)OC(=O)c1ccc(O)cc1 | inactive | – |
| CCN(C)C(=O)Oc1cccc([C@H](C)N(C)C)c1 | inactive | – |
| CC(=O)c1ccc2c(c1)Cc1ccccc1-2 | inactive | – |
| CCN1CCc2nc(N)oc2CC1 | inactive | – |
| COc1nccnc1NS(=O)(=O)c1ccc(N)cc1 | inactive | – |
| BrCCCCCBr | inactive | – |
| c1ccc2c(c1)ccc1c3ccccc3ccc21 | inactive | – |
| CCC(C=O)CC | inactive | – |
| CN(CCOc1ccc(NS(C)(=O)=O)cc1)CCc1ccc(NS(C)(=O)=O)cc1 | inactive | – |
| O=C1c2ccccc2C(=O)N1CCl | inactive | – |
| CN(C)CCOCCO | inactive | – |
| CCOC(=O)CC(=O)c1ccccc1 | inactive | – |
| O=C(O)c1ccc(Cl)cc1Cl | inactive | – |
| CN(C)c1ccc(C=O)cc1 | inactive | – |
| CCOc1cc(NC(C)=O)ccc1C(=O)OC | inactive | – |
| CC(=C(CCOC(=O)C(C)C)SSC(CCOC(=O)C(C)C)=C(C)N(C=O)Cc1cnc(C)nc1N)N(C=O)Cc1cnc(C)nc1N | inactive | – |
| C[C@@H](Oc1ccc(CNC(=O)c2cccnc2Oc2ccc3c(c2)OCO3)c(F)c1)C(=O)O | inactive | – |
| O=C(NCCN1CCOCC1)c1ccc(Cl)cc1 | inactive | – |
| N[C@@H](COP(=O)(O)O)C(=O)O | – | 11.4% [at 15.8 µM] (inactive) |
| COCCOCCOCCOCCO | inactive | – |
| CCCCCCCC/C=C\CCCCCCCC(=O)OCCCC | – | -3.05% [at 15.8 µM] (inactive) |
| Cc1ccsc1/C=C/C1=NCCCN1C | inactive | – |
| CNC(=O)[C@H]1O[C@@H](n2cnc3c(NCc4cc(Cl)ccc4OCc4cc(C)no4)ncnc32)[C@H](O)[C@@H]1N | inactive | – |
